In all, about 52,000 compounds went through this assay and about 4,300 (8.3%) were called active. What follows is part of a selection rich in actives, with near analogues and random picks from the rest. Values without a mark were called inactive. Cut-off read from the data, not from the text of the source: active = survival mostly below about 52% (no sharp cut-off); inactive = mostly above about 56%.

The assay concerns DeltatarO mutant. Description: growth inhibition of S. aureus wild type versus tarO mutant, primary screen, teichoic acid synthesis inhibitors, RN4220, OD600 (AID 463173). The settings on record: OD600, 18 h, active compounds read low, screened at 18.75 µg/mL (by protocol).
`CCc1cccc(NC(=O)Cn2nc3c4cc(F)ccc4n(Cc4cccc(C)c4)cc-3c2=O)c1`: the survival is 84%.
As for `Cc1ccc(NC(=O)c2ccc(=O)n(CC(=O)Nc3ccccc3)n2)cc1`, the figure is 85%; as for `Cc1ccn2c(NC(=O)c3cccc(Cl)c3)c(-c3ccccc3)nc2c1`, 65%.
The figure for `N#Cc1cn(-c2ccccc2)nc1-c1cccnc1` is 73%.
As for `COc1ccccc1OCC(=O)N(Cc1cccs1)C1CCS(=O)(=O)C1` (stereo not given), the figure is 53%; as for `COc1ccc(CNC(=O)c2cc3cc(OC)ccc3oc2=O)cc1`, 51%; as for `Cc1ccc(-n2nc(C)c3nc(CCC(=O)Nc4ccc(F)cc4)c(=O)n(C)c32)cc1`, 73%.
For `Cc1cccc(N2CCN(C(=O)C3CCN(C(=O)c4cc5sccc5n4C)CC3)CC2)c1C`, the survival was 53%.
As for `CCN1CCN(C(c2cccc(F)c2)c2c(O)cc(C)n(CCOC)c2=O)CC1` (stereo not given), the survival is 73%.
The figure for `O=C(CSc1cn(CC(=O)N2CCCCC2)c2ccccc12)NCc1ccccc1` is 87%; for `COc1ccccc1Nc1nc(-c2ccccc2Cl)c2cc(Br)ccc2n1` it is 125%; for `CC(Oc1ccccc1)C(=O)Nc1ccc(OCc2cc(=O)n3ccsc3n2)cc1` (stereo not given) it is 76%.
For the compound `COc1ccc(C)c2sc(N3CCN(C(=O)c4ccco4)CC3)nc12`, the survival is 17% (active).
The figure for `CCc1ccc(NCc2cc3ccc(OC)cc3n(CC(=O)Nc3ccccc3OC)c2=O)cc1` is 79%; for `CCOc1ccc(C2C(C(=O)Nc3ccc(C)cc3C)=C(C)Nc3c(C(=O)Nc4ccc(C)cc4)cnn32)cc1OC` (stereo not given) it is 94%.
As for `CCc1ccc(OCC(=O)N(Cc2ccc(Cl)cc2)C2CCS(=O)(=O)C2)cc1` (stereo not given), the figure is 57% (active).
With `CCCCC(=O)Nc1cc2nn(-c3ccc(OCC)cc3)nc2cc1C`, the survival is 70%.
As for `Cc1nc2ccn(Cc3cccs3)c(=O)c2cc1C(=O)N1CCN(c2ccc(F)cc2)CC1`, the survival is 131%.
As for `O=C(NCc1cccc(F)c1)c1ccc(NC(=O)c2nsc3ccccc23)cc1`, the figure is -2% (active); as for `O=C(Nc1cccc(-c2nc3ccccc3o2)c1)c1cccc2c(Cl)cccc12`, 46%.
As for `Cc1ccc(C)c(-c2[nH]c3c(c2-c2c(-n4cccc4)n(C)c(=O)n(C)c2=O)c(=O)n(C)c(=O)n3C)c1`, the figure is 64%; as for `COc1ccc(/C=C/C(=O)Nc2ccc3nc(N4CCC(C)CC4)cc(C)c3c2)cc1`, 51% (active); as for `CCOC(=O)c1c(C)[nH]c(C)c1S(=O)(=O)NCC(=O)NCc1cccc(Br)c1`, 130%.
Consider `Cc1ccc(NC(=O)Cn2c(=O)n(CC(=O)NCCc3ccccc3)c(=O)c3ccccc32)cc1`, for which the survival is 89%.
The figure for `COc1ccc(C)cc1S(=O)(=O)NCC(c1cccs1)S(=O)(=O)c1ccc(C)cc1` (stereo not given) is 69%.
As for `C=CCNC(=O)CN1CCC(n2c(C)nc3cc(C(F)(F)F)ccc32)CC1`, the survival is 95%.
The figure for `CCOc1ccc(C(=O)Nc2ccc3c(c2)OCCO3)cc1Br` is 37% (active).
As for `COc1ccc(S(=O)(=O)N(CC(=O)Nc2cccnc2)c2ccc(Cl)cc2)cc1`, the figure is 30% (active); as for `Cc1c(C=Nc2ccc(Cl)cc2)c(O)n(C)c(=O)c1C#N`, 74%; as for `CCN(CC)C(=O)c1ccccc1C`, 48% (active).
